# Sampled rows, rich in hits. Any-hit rate of the full collection: about 5%.
# UCHL1 block: blocks human UCHL1 ubiquitin-rhodamine cleavage; inhibition, % at 20 µM; 47,000 tested, 0.2% active; P09936; purified UCHL1, Ub-rhodamine cleavage fluorescence; AID 1645859
# USP10 inh: inhibitors of human USP10 deubiquitinase; Q14694; purified USP10, Ub-rhodamine fluorescence, 60 min; inhibition, % at 20 µM; 47,000 tested, 1.1% active; AID 1645856
# USP8 inh: blocks human USP8 ubiquitin-rhodamine cleavage; purified USP8, Ub-rhodamine cleavage fluorescence, 30 min; inhibition, % at 20 µM; 47,000 tested, 4.2% active; AID 1645853
# USP7 inh: blocks human USP7 ubiquitin-rhodamine cleavage. Q93009. purified USP7, Ub-rhodamine cleavage fluorescence. inhibition, % at 20 µM. 47,000 tested, 0.3% active. AID 1645854
# Starred values were filed as active, the others as inactive. Cut-off read from the data, not from the text of the source: active = inhibition above about 30%; inactive = the rest.
SMILES,UCHL1 block,USP10 inh,USP8 inh,USP7 inh
Cc1cc(C)cc(NC(=O)c2c(O)c3ccccc3[nH]c2=O)c1,4,9,42*,9
COc1ccc(C2NC(=O)NC(C)=C2C(=O)OC2CCCC2)cc1OC (stereo unspecified),-2,0,35*,-5
O=C1CC(c2ccco2)Cc2[nH]c(=O)c(-c3nc(-c4ccc(Cl)cc4)cs3)cc21 (stereo unspecified),13,-10,34*,41*
COc1cccc(NC(=O)CN2CCC(c3nc4ccccc4[nH]3)CC2)c1,-4,-8,0,-2
COc1ccc(/C(C)=N\NC(=O)c2ccc(N)cc2)c(OC)c1,-3,7,6,4
Clc1ccccc1CSc1ncnc2c1oc1ccccc12,-1,7,23,4
Cc1cnnn1-c1ccc(C(=O)Nc2ccc(Cl)cc2Cl)cc1,3,7,59*,6
CC1=C(C(=O)Nc2ccccc2C)C(c2cccc(O)c2)n2ncnc2N1 (stereo unspecified),0,0,2,-1
Cc1snc(SCc2nc(COc3ccc(Cl)cc3Cl)n[nH]2)c1C#N,7,19,-12,-35
CNc1nccc(-c2ccc(F)cc2)c1C#N,1,1,4,-2
O=C(Cn1c(=O)n(Cc2ccc3c(c2)OCO3)c(=O)c2ccccc21)Nc1ccc2c(c1)OCCO2,0,13,-2,3
Cn1c(-c2ccccc2Cl)c(-c2cn3ccccc3n2)c(=O)n(C)c1=O,3,4,16,0
Nc1c(-c2nc(-c3ccc4c(c3)OCO4)cs2)nnn1-c1ccccc1,2,-1,34*,14
O=C(CCCn1c(=O)c2ccccc2n(Cc2cc(=O)n3ccccc3n2)c1=O)NCc1ccco1,0,-3,-19,-5
COc1ccc(OC)c(C(=O)Nc2ccc3c(c2)NC(=O)C(C)O3)c1 (stereo unspecified),1,2,2,1
Cc1ccc(C(=O)NCCc2nc(-c3ccc4c(c3)OCO4)n[nH]2)cc1F,2,1,32*,-13
Cc1csc(-c2cc(S(=O)(=O)NCc3ccc(F)cc3)c(C)n2C)n1,4,4,2,1
COc1ccc(Cc2nnc(Nc3ccccc3)[nH]c2=O)cc1,-1,3,51*,4
O=C(CSc1ccc(-c2ccncc2)nn1)NCc1ccc2c(c1)OCO2,-1,3,-3,0
COc1ccc(OC)c(-c2cn3ccn(-c4ccc(F)c(Cl)c4)c(=O)c3n2)c1,22,31*,94*,-57
CCOC(=O)c1cc2c(ccn2C)n1CC(=O)N1CCCCC1,-2,-4,15,-4
CCN(CC)S(=O)(=O)c1ccc2[nH]c(=O)cc(C(=O)Nc3ccc4c(c3)OCO4)c2c1,-1,16,60*,1
COc1ccc(-c2c(C)c(C(=O)c3ccco3)n3ccc4cc(OC)c(OC)cc4c23)cc1OC,-7,-9,68*,-16
N#Cc1cccc(NC(=O)CC(=O)Nc2ccc3nc4n(c(=O)c3c2)CCCCC4)c1,0,9,56*,9
O=C(O)c1ccc(NCc2nc3ccccc3n2Cc2ccccc2F)cc1,-2,7,23,-8
SMILES,UCHL1 block,USP10 inh,USP8 inh,USP7 inh
CN1[C@@H](CCC(=O)N2CCC(O)CC2)CNC(=O)[C@@H]2[C@H]1CCN2Cc1ccc(C(F)(F)F)cc1,10,0,32*,0
O=C(NC1CC1)c1nc(-c2cn(-c3ccc(Cl)cc3)nn2)no1,1,6,40*,12
O=S1(=O)CCN(CC2CCCO2)c2c(Oc3ccccc3)nc(F)c(Cl)c21 (stereo unspecified),9,5,92*,-149
COc1cc(O)c2c(=O)oc3c(O)c(OC)cc(C)c3c2c1,-3,4,3,-1
COc1cc(=O)c(C(=O)Nc2ccc(C#N)cc2)nn1-c1cccc(F)c1,1,9,62*,-3
Cc1cc(C)nc(-n2nc(C)cc2NC(=O)c2cccc(Cl)c2)n1,-1,0,-14,1
N#Cc1cc2c([nH]c1=O)CC(c1ccccc1)C/C2=N\Nc1ccccc1 (stereo unspecified),4,-2,51*,-15
O=C(COc1cccc2c1CCN(Cc1cccnc1)C2=O)Nc1ccc2c(c1)OCCO2,0,-2,-88,-3
CCC(C)C(O)C(=O)OC(C(=O)OC(C(=O)OC(C(=O)OC(C(=O)OCC(O)C(O)C(O)C(O)CO)C(C)CC)C(C)CC)C(C)CC)C(C)CC (stereo unspecified),16,16,25,14
Cn1cnnc1-c1cccc(NC(=O)Nc2cccc3ccccc23)c1,1,-2,70*,1
COc1cccc(C(=O)Cn2c(=O)n(CCCC(=O)NCc3ccco3)c(=O)c3ccc(Cl)cc32)c1,-1,24,10,-6
O=C1CC(c2ccco2)Cc2nc(N3CCc4ccccc43)ncc21 (stereo unspecified),4,-1,40*,7
Cc1nc(-c2cccnc2)nc2c1CC(=O)N2C1CCCC1,3,-1,37*,-4
COc1ccc(S(=O)(=O)Nc2ccc(Cc3ccncc3)cc2)c2ccccc12,2,4,43*,8
Cc1ccc(-n2nnnc2-c2cnc3cc(Cl)ccc3c2N)cc1,7,15,44*,18
Cc1ccc2c(C(=O)CN3CCN(Cc4ccccc4)CC3)c(C)[nH]c2c1,-6,-7,-3,-12
COc1cccc(NC(=O)Cn2c(COc3ccccc3)nc3ccccc32)c1,1,6,15,6
O=C(O)c1ccccc1-c1ccccc1C(=O)N1CCOCC1,1,1,3,4
COC(=O)c1ccc(OCC2c3cc(OC)c(OC)cc3CCN2C(=O)Cc2ccc(F)cc2)cc1 (stereo unspecified),9,7,36*,14
CC1(C)CC(N2CC(=O)N3CCc4c([nH]c5ccccc45)[C@@]3(C)C2=O)CC(C)(C)N1,0,-2,11,3
O=C(Nc1ccc(Br)cc1)c1cc(=O)[nH]c2ccccc12,2,19,21,13
O=S(=O)(Nc1nc(-c2ccco2)c(-c2ccco2)s1)c1ccc(F)cc1F,8,-5,37*,-19
Cc1cc(C(=O)CSc2nc3ccccc3[nH]2)c(C)n1Cc1ccco1,16,9,57*,15
Cc1cc(C(=O)C(=O)Nc2nnc(-c3cccnc3)s2)c(C)n1-c1ccccc1F,12,-6,37*,-9
O=c1[nH]c(C2CCN(S(=O)(=O)c3ccc(S(=O)(=O)NC4CC4)cc3)CC2)nc2c1nnn2Cc1c(Cl)cccc1Cl,5,31*,32*,13
O=C1c2c(O)cccc2C2(Oc3cccc4cccc(c34)O2)C2OC12 (stereo unspecified),28,34*,84*,-6
Cc1cc(N2CCN(c3ncccn3)CC2)nc2ccc(NC(=O)C(c3ccccc3)C3CCCC3)cc12 (stereo unspecified),-7,-4,26,-2

# Screening data from PubChem BioAssay.
